Calls of active or inactive are those of the source. How the source made its calls: active means hit-call score of the fitted dose curve at least 0.9, where 1 is the maximum; inactive means score below 0.9.
Assays:
[1] = ATG_GLI_CIS: Attagene CIS-FACTORIAL HepG2 Assay for human Zinc Finger Protein GLI1 (AID 2282945); conditions: HepG2, Attagene cis-factorial reporter mRNA, GLI element; actives raise or lower the signal
Method in brief: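 Transiently transfected HepG2 cells report endogenous transcription factor activity via cis-element-driven reporter units. After 24 h compound exposure, reporter mRNA was measured by RT-PCR with capillary electrophoresis; bidirectional fitting against DMSO baseline.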

[2] = target: Bile acid receptor (Homo sapiens) (UniProt Q96RI1); assay: ATG_IR1_CIS: Attagene CIS-FACTORIAL HepG2 Assay for human Nuclear Receptor Subfamily 1 Group H Member 4 (NR1H4), IR1 submotif (AID 2282946); conditions: IR1 reporter transcription, actives raise or lower the signal
Method in brief: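 HepG2 cells transiently transfected with multiple cis-promoter-driven reporter units to measure endogenous transcription factor activity; 24 h exposure. Reporter mRNA read by RT-PCR, FAM labelling, HpaI digestion and capillary electrophoresis. Bidirectional fit versus DMSO.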

[3] = ATG_ISRE_CIS: Attagene CIS-FACTORIAL HepG2 Assay for human Interferon Regulatory Factor 1 (IRF1) binding to an Interferon-Stimulated Response Element (ISRE) (AID 2282948); conditions: HepG2 ISRE cis-reporter (Attagene), mRNA transcription readout; actives raise or lower the signal
Method in brief: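 Transfected HepG2 (multiple reporter transcription units, cis elements) dosed 24 h. RNA → oligo(dT) RT → PCR → 6-FAM primer extension → HpaI → CE. DMSO = negative control/baseline.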

[4] = ATG_M_32_CIS: Attagene CIS-FACTORIAL HepG2 Assay for M32 Transcription Factor (Internal Marker) (AID 2282949); conditions: HepG2 Attagene cis-factorial M32 reporter, mRNA; actives raise or lower the signal;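 further: background control marker of the multiplexed CIS panel rather than a real target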
Method in brief: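 Following 24 h chemical exposure of HepG2 cells transiently expressing cis-promoter reporter constructs, reporter transcript levels were determined by RT-PCR with fluorescent labelling and capillary electrophoresis, then fitted bidirectionally against DMSO.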

[5] = ATG_M_06_CIS: Attagene CIS-FACTORIAL HepG2 Assay for M06 Transcription Factor (Internal Marker) (AID 2282950); conditions: HepG2 Attagene CIS-FACTORIAL M06 internal marker reporter; actives raise or lower the signal
Method in brief: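 Measured 24 h post-dosing in transiently transfected HepG2 cells, this internal-marker endpoint reports reporter mRNA via RT-PCR with fluorescent primer extension and capillary electrophoresis. DMSO served as negative control and baseline for bidirectional fitting.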

[6] = target: Hypoxia-inducible factor 1-alpha (Homo sapiens) (UniProt Q16665); assay: ATG_HIF1a_CIS: Attagene CIS-FACTORIAL HepG2 Assay for human Hypoxia Inducible Factor 1 (HIF1A) (AID 2282951); conditions: HepG2 Attagene cis-factorial HIF1a reporter transcription; actives raise or lower the signal
Method in brief: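 Activity is fitted in both directions relative to DMSO. Reporter transcripts are read by RT-PCR, fluorescent primer extension and capillary electrophoresis after 24 h chemical treatment. The cells are HepG2 carrying transiently transfected cis-element-driven reporter units responding to endogenous factors.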

[7] = target: Hepatocyte nuclear factor 6 (Homo sapiens) (UniProt Q9UBC0); assay: ATG_HNF6_CIS: Attagene CIS-FACTORIAL HepG2 Assay for human Hepatocyte Nuclear Factor 6 (HNF6) (AID 2282952); conditions: HepG2 Attagene cis-factorial HNF6 reporter transcription; actives raise or lower the signal
Method in brief: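 HepG2 cells transiently transfected with cis-element-driven multiple reporter transcription units, dosed 24 h; reporter mRNA quantified by RT-PCR, FAM primer extension, HpaI digestion and capillary electrophoresis; bidirectional fit versus DMSO baseline.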

[8] = target: Heat shock factor protein 1 (Homo sapiens) (UniProt Q00613); assay: ATG_HSE_CIS: Attagene CIS-FACTORIAL HepG2 Assay for human Heat Shock Transcription Factor 1 (HSE) (AID 2282953); conditions: HepG2 HSE cis-reporter, Attagene RNA transcription; actives raise or lower the signal
Method in brief: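 Reporter mRNA induction in HepG2 is measured 24 h after dosing, using transiently transfected multiplexed cis-regulated reporter units. Signal comes from capillary electrophoresis of labelled RT-PCR products, with DMSO as negative control.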

[9] = ATG_MRE_CIS: Attagene CIS-FACTORIAL HepG2 Assay for human Metal Responsive Element (MRE) (AID 2282954); conditions: HepG2 MRE cis-reporter transcription, Attagene multiplex; actives raise or lower the signal
Method in brief: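 Fluorescent reporter fragments separated by capillary electrophoresis give mRNA induction for the MRE unit after 24 h treatment of transfected HepG2 cells. Endogenous transcription-factor activity is read; DMSO serves as negative control and baseline.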

[10] = ATG_GRE_CIS: Attagene CIS-FACTORIAL HepG2 Assay for human Glucocorticoid Response Elements (GRE) (AID 2282947); conditions: HepG2 GRE cis-reporter, Attagene multiplex mRNA; actives raise or lower the signal
Method in brief: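 Endogenous transcription factor activity is read through cis-element reporter constructs transiently transfected into HepG2 cells. After 24 h treatment, labelled RT-PCR products are resolved by capillary electrophoresis; DMSO sets baseline for bidirectional curve fitting.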

Measured: AC50

Chain of Heat shock factor protein 1 (Homo sapiens) (Q00613 whole entry, looked up): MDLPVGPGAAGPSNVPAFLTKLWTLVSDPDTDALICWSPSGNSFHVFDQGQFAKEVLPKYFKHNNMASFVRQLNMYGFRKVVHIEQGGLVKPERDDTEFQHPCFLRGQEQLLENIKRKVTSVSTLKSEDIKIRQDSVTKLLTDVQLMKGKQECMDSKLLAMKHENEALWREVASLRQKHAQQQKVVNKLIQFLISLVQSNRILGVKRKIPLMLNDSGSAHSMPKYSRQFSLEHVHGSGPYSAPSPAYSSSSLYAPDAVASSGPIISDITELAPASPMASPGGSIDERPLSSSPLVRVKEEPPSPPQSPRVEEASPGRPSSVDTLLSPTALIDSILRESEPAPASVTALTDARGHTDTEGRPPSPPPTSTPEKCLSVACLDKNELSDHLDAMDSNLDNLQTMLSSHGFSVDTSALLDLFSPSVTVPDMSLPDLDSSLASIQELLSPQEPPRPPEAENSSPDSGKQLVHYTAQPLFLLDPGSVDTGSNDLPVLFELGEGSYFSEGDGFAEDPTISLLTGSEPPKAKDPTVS
Chain of Bile acid receptor (Homo sapiens) (Q96RI1 whole entry, looked up): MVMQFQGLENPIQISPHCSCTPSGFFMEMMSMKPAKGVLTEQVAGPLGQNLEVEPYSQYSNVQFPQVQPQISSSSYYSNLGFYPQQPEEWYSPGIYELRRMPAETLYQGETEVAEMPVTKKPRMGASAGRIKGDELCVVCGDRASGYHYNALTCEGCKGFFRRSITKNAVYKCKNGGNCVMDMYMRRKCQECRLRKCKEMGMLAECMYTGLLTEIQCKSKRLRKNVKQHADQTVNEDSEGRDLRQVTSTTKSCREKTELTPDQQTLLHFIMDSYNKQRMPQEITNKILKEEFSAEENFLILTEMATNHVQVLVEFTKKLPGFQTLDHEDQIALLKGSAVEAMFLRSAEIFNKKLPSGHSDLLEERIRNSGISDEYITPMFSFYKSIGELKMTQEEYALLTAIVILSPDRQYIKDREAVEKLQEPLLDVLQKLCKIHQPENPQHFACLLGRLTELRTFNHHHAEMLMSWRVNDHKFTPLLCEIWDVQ
Chain of Hypoxia-inducible factor 1-alpha (Homo sapiens) (Q16665 whole entry, looked up): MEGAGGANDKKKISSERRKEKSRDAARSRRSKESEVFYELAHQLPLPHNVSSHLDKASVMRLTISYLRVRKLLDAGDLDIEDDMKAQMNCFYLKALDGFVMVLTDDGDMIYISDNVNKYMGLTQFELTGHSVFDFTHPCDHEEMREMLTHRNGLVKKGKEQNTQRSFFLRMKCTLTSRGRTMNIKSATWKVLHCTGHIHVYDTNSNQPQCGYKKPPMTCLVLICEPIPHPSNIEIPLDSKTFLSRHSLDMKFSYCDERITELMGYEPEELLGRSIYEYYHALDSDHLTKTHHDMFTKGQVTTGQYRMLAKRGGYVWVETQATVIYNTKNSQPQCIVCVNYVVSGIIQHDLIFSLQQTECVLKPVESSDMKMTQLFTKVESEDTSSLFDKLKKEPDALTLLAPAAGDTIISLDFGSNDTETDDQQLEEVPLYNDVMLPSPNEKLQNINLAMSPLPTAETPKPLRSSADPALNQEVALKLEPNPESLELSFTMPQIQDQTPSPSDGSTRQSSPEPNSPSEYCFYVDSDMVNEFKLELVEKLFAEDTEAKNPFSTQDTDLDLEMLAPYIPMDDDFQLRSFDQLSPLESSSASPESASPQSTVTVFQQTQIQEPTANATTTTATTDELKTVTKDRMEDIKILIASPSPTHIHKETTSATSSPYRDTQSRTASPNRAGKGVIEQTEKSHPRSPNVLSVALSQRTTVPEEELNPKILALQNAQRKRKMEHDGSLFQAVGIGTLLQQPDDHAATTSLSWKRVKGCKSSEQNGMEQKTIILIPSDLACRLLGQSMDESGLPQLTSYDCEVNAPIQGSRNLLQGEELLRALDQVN
Chain of Hepatocyte nuclear factor 6 (Homo sapiens) (Q9UBC0 whole entry, looked up): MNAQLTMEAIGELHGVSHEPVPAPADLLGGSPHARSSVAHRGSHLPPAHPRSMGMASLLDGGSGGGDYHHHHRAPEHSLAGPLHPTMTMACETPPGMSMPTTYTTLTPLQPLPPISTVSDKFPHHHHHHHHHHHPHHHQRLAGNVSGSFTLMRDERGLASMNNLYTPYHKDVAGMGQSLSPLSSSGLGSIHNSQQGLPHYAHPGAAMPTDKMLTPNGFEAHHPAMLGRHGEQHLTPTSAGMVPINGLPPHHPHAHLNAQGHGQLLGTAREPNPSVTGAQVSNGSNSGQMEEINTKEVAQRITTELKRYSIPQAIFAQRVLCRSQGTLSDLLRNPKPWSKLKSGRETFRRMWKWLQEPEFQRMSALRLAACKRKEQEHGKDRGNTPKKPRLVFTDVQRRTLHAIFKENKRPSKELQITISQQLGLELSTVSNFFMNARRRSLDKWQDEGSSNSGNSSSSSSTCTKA

O=C(OCc1ccccc1)c1ccc(O)cc1
inactive: [2] | [4] | [5] | [7]
active: [1] 167 µM | [3] 187 µM | [6] 113 µM | [8] 168 µM | [9] 125 µM

CCCC/C=C/C=C\C=O
active: [1] 128 µM | [2] 71.6 µM | [3] 100 µM | [8] 157 µM | [9] 100 µM
inactive: [4] | [5] | [6] | [7]

O=S(=O)(O)c1ccc(Nc2nc(Nc3ccc(C=Cc4ccc(Nc5nc(Nc6ccc(S(=O)(=O)O)cc6)nc(N(CCO)CCO)n5)cc4S(=O)(=O)O)c(S(=O)(=O)O)c3)nc(N(CCO)CCO)n2)cc1
not listed: [7]
inactive: all other assays above

CCC(C)N (configuration not stated)
not listed: [10]
inactive: all other assays above

CCCCCCCOC(=O)c1ccc(O)cc1
active: [1] 45.7 µM | [2] 50.9 µM | [6] 59.9 µM | [9] 52.6 µM
not listed: [10]
inactive: all other assays above

CCOC(=O)C1=NN(c2ccc(Cl)cc2Cl)C(C)(C(=O)OCC)C1 (configuration not stated)
active: [8] 137 µM | [9] 66.8 µM
not listed: [7]
inactive: all other assays above

Cc1c(O)cccc1O
not listed: [10]
inactive: all other assays above

CC1=C(O)C(=O)C(C)O1 (configuration not stated)
not listed: [10]
inactive: all other assays above

C=C(C)C1CC=C(C)C(OC(C)=O)C1 (configuration not stated)
not listed: [7]
inactive: all other assays above

C=CC(C)(CCC=C(C)C)OC(=O)C=Cc1ccccc1 (configuration not stated)
not listed: [10]
inactive: all other assays above

O=C(Nc1ccccc1)c1cc(Cl)ccc1O
active: [8] 2.93 µM | [9] 23.9 µM
not listed: [7]
inactive: all other assays above

CC1(C)CC(O)CC(C)(C)N1[O]
active: [2] 27.7 µM
not listed: [10]
inactive: all other assays above

CCCCCC1=CCCC1=O
active: [4] 148 µM
not listed: [10]
inactive: all other assays above

CC(=O)OC1CCCCC1
not listed: [10]
inactive: all other assays above

O=C(O)c1cc(O)c2ccccc2c1O
active: [1] 33.4 µM | [2] 33.4 µM | [6] 48.9 µM
not listed: [10]
inactive: all other assays above

CC(C)C(=O)OCCc1ccccc1
not listed: [10]
inactive: all other assays above

CC1=CP(=O)(c2ccccc2)CC1 (configuration not stated)
not listed: [10]
inactive: all other assays above

COc1cc(O)c(C(=O)c2ccccc2)cc1S(=O)(=O)O
not listed: [10]
inactive: all other assays above

O=c1c(O)c(-c2ccc(O)cc2O)oc2cc(O)cc(O)c12
not listed: [6]
inactive: all other assays above

CC(=O)/C=C/C1C(C)=CCCC1(C)C (configuration not stated)
not listed: [10]
inactive: all other assays above

CCCCNC(=S)NCCCC
not listed: [10]
inactive: all other assays above

CCCCCCCCCCCCc1ccc(O)cc1
not listed: [10]
inactive: all other assays above

CCC(C)(O)CCCC(C)C (configuration not stated)
not listed: [7]
inactive: all other assays above

CC(C)c1ccc2ncccc2c1
not listed: [10]
inactive: all other assays above

CC(C=O)c1ccccc1 (configuration not stated)
not listed: [10]
inactive: all other assays above

CCOC(=O)OC(=O)OCC
not listed: [10]
inactive: all other assays above

CC(C)(C)NC(=O)[C@H]1CC[C@H]2[C@@H]3CC[C@H]4NC(=O)C=C[C@]4(C)[C@H]3CC[C@]12C
active: [9] 68.3 µM
not listed: [6]
inactive: all other assays above

CC1(C)CCC[C@]2(C)[C@H]3CC(=O)O[C@]3(C)CC[C@@H]12
not listed: [7]
inactive: all other assays above
